According to PubChem BioAssay AID1347084 (National Center for Advancing Translational Sciences (NCATS), 2019):
Results filed as inconclusive are left out. A number with no mark means an inactive call. The source made the active and inactive calls. Calls come from the whole dose curve.

Assay: qHTS for Inhibitors of the Functional Ribonucleoprotein Complex (vRNP) of Lymphocytic Choriomeningitis Arenaviruses (LCMV): LCMV Confirmatory Screen - GLuc reporter signal
Conditions: LCMV minigenome vRNP, Gaussia luciferase reporter; series mostly up to 53.9 µM; activity change, negative = inhibition: at the top concentration

Row | Compound | Potency | activity change, negative = inhibition
1 | CC1OC(=O)[C@@H](C(C)C)NC(=O)C(C(C)C)OC(=O)[C@H](C(C)C)NC(=O)C(C)OC(=O)[C@@H](C(C)C)NC(=O)C(C(C)C)OC(=O)[C@H](C(C)C)NC(=O)C(C)OC(=O)[C@@H](C(C)C)NC(=O)C(C(C)C)OC(=O)[C@H](C(C)C)NC1=O (some centres not stated) | 0.153 µM (active) | –
2 | CCC[C@H](N[C@@H](C)C(=O)N1[C@@H]2CCCC[C@H]2C[C@H]1C(=O)O)C(=O)OCC | – | -6.4%
3 | COCCOC(=O)C1=C(C)NC(C)=C(C(=O)OC/C=C/c2ccccc2)C1c1cccc([N+](=O)[O-])c1 (configuration not stated) | 21.7 µM (active) | –
4 | NC(=O)N/N=C/c1ccc([N+](=O)[O-])o1 | 24.3 µM (active) | –
5 | CC(=O)[C@H]1CC[C@H]2[C@@H]3CCC4=CC(=O)CC[C@]4(C)[C@H]3CC[C@]12C | 24.3 µM (active) | –
6 | COC(=O)c1nc(Cl)c(Cl)nc1N | 1.72 µM (active) | –
7 | C=C1CC[C@@H]2[C@](C)(CO)[C@H](O)CC[C@@]2(C)[C@@H]1/C=C/C1=CCOC1=O | 21.7 µM (active) | –
8 | CC(C)=CCC/C(C)=C/CC/C(C)=C/CC[C@]1(C)CCc2c(C)c(O)c(C)c(C)c2O1 | – | -18.6% [at 6 µM]
9 | C=C(C)[C@H]1Cc2c(ccc3c2O[C@@H]2COc4cc(OC)c(OC)cc4[C@@H]2C3=O)O1 | 0.0544 µM (active) | –
10 | C=C(C)C1Cc2c(ccc3c2OC2COc4cc(OC)c(OC)cc4C2C3=O)O1 (configuration not stated) | 0.0153 µM (active) | –
11 | Fc1ccc(CNc2ncnc3ccc(F)cc23)cc1 | 8.63 µM (active) | –
12 | CC[C@@]1([C@@H]2O[C@@H]([C@H]3O[C@@](O)(CO)[C@H](C)C[C@H]3C)C[C@H]2C)CC[C@H]([C@]2(C)CC[C@]3(C[C@H](O)[C@@H](C)[C@@H]([C@@H](C)[C@@H](OC)[C@H](C)C(=O)O)O3)O2)O1 | 0.168 µM (active) | –
